# The list is not random: actives were taken first. Their share in the collection is about 7.8%.
# VACV mCherry inh: inhibitors of vaccinia virus infection (mCherry reporter signal) | Vaccinia virus mCherry reporter infection, fluorescence | Potency, µM (series often up to 36.5 µM), for the others: at the top dose activity change, negative = inhibition, hits mostly inhibitors | 310,000 tested, 0.63% active | AID 720579; calls by dose curve; tested in A549 cells; note: potency is the fitted concentration of half-maximal effect; nearly all actives have a fitted effect of over 35% in size
# HCV inh: blocks hepatitis C virus | Potency, µM (series often up to 41.8 µM), for inactives: at the highest dose activity change, negative = inhibition, usual class: inhibitors | Huh7.5.1 HCVcc-Cre infection, luciferase reporter, 44 h | AID 651820 | 340,000 tested, 3.4% active; active = well fitted inhibition curve with a large enough effect; inconclusive = small, poorly fitted or top-dose-only effect, or another doubt; inactive = no such curve, though single readings can be large or run the other way; note: potency is the fitted concentration of half-maximal effect
#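 Infectious HCV cell culture screen: compound-treated cells (1,000/well, pre-plated 4 h) are infected with HCVcc-Cre at roughly 0.5 moi and grown 44 h. Infection is quantified by luciferase signal after 15 min substrate incubation at room temperature.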
# Marburg entry inh: Marburg virus entry inhibition; Marburg virus pseudotyped entry inhibition, cell reporter; Potency, µM (titrated, usually from 37.8 µM), inactives show at the highest dose activity change, negative = inhibition, actives largely listed as inhibitors; 300,000 tested, 1.8% active; AID 540276; calls by dose curve; tested in HEK293 cells; note: potency is the fitted concentration of half-maximal effect
# HCMV antiviral: inhibitors of human cytomegalovirus; HFF cells, HCMV-luciferase reporter, 72 h; hits give low values; activity change, negative = inhibition, % at 57.5 µM; 410,000 tested, 4.5% active; in the data active = activity change below about -60%; inconclusive = no clear call, values can overlap the other calls; inactive = above about -39%
#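 Luciferase read-out from HCMV-luciferase-infected HFFs (MOI 1 PFU/cell) 72 h post infection at 37C; compounds added after 16 h cell attachment; activity normalized between buffer-only basal and Salinomycin (10uM) inhibitor controls.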
# Lassa entry inh: Lassa virus entry inhibition. 300,000 tested, 1.2% active. Lassa virus pseudotype entry inhibition, cell reporter. Potency, µM (highest dose often 37.9 µM), for inactives: at the top dose activity change, negative = inhibition, actives largely listed as inhibitors; calls by dose curve; tested in HEK293 cells; note: potency is the fitted concentration of half-maximal effect; nearly all actives have a fitted effect of over 50% in size
# Vaccinia Venus: vaccinia inhibition (Venus reporter) | Potency, µM (titrated, usually from 36.5 µM), without a hit: at the top dose activity change, negative = inhibition, usual class: inhibitors | 330,000 tested, 0.46% active | Vaccinia virus Venus reporter expression, fluorescence; calls by dose curve; tested in A549 cells; note: potency is the fitted concentration of half-maximal effect; nearly all actives have a fitted effect of over 30% in size
# * = called active by the depositor; i = inactive; ? = inconclusive; . = no result shown; [ ] = remark or other dose. % is set by controls: 0 for no effect and ±100 for the full control effect.
SMILES,VACV mCherry inh,HCV inh,Marburg entry inh,HCMV antiviral,Lassa entry inh,Vaccinia Venus
Cc1cccn2c(=O)c3cc(C(=O)NC(C)C)n(C)c3nc12,-9%,.,.,1,-3%[46.1 µM],-6%
O=C(NCCc1ccccc1)c1ccc(S(=O)(=O)N2CCCCC2)cc1,-8%,.,.,45,.,-13%
O=C(Nc1ccc(Cl)cc1)c1cnn2c1NC(c1ccccc1)=CC2c1ccccc1 (stereo not drawn),-26%,.,.,-102*,16%[46.1 µM],-19%
O=C(/C=C/NNC(=O)c1cccc(Br)c1)c1cccc(Br)c1,i,?,-23%,27,-10%,-13%
O=C(CCCSc1nc(-c2ccco2)cc(C(F)(F)F)n1)Nc1ccc2c(c1)OCO2,.,4µM*,-3%,-26,-6%,?
C[C@H](N)c1cccc(Cl)c1Cl,.,.,9%,.,.,.
Nc1nc(=S)c2[nH]cnc2[nH]1,?,1.3µM*,.,-86*,.,?
COc1ccccc1Nc1nc(N)nc(CN2CCCCC2)n1,-14%,7%,0%,22,-1%,-6%
CCCCn1c(NC(=O)C2CCCCC2)nc2ccccc21,.,13µM*,?,15,-29%,?
CCOc1cc(C(=O)N2CCc3c([nH]c4ccccc34)C2c2ccccc2)cc(OCC)c1OCC (stereo not drawn),i,.,.,-19,?,-14%
Cc1ccc(C)c(N2CCN(C(=O)C3CCN(c4nnc(N5CCCC5=O)s4)CC3)CC2)c1,.,?,?,-30,?,-19%
COc1cc2c(cc1NC(=O)COC(=O)Cn1cnc3ccccc31)oc1ccccc12,-25%,2.2µM*,?,45,2%,-15%
CN(C)S(=O)(=O)c1cccc(NC(=O)CN2C(=O)NC(Cc3c[nH]c4ccccc34)C2=O)c1 (stereo not drawn),?,1.6µM*,18%[46.1 µM],-26,4%[46.1 µM],-27%
COC(=O)CSc1cccc2c1C(=O)CC2c1ccccc1 (stereo not drawn),i,-5%,.,2,.,5%
COc1ccc(N2CCN(S(=O)(=O)c3ccc4c(c3)CCCC4)CC2)c([N+](=O)[O-])c1,-13%,5µM*,?,-86*,?,?
CC(=O)NC(c1cc(Cl)c2cccnc2c1O)C1CC1 (stereo not drawn),.,.,.,-97*,.,.
Cc1cn2c(-c3ccc(Cl)cc3)nnc2s1,-8%,10µM*,.,-6,.,-12%
COc1cccc(/C=N/NC(=O)c2cc3c(OC)ccc(OC)c3[nH]2)c1O,?,2.5µM*,.,-99*,.,?
COc1ccc(CC(=O)N[C@@H]2c3ccccc3CC[C@H]2OCc2ccccc2)cc1,i,?,.,-17,.,-5%
CC1Cc2cc(-c3csc(NC(=O)Cc4cccs4)n3)ccc2N1S(C)(=O)=O (stereo not drawn),?,6.3µM*,?,-100*,?,?
COc1cc(C2C(C#N)=C(N)Oc3cc(O)ccc32)cc(OC)c1OC (stereo not drawn),-17%,-10%,1.8µM*,-89*,?,-23%
CC(=O)N1c2ccc(S(=O)(=O)NCC3CCC(C(=O)Nc4cc(C)cc(C)c4)CC3)cc2CC1C (stereo not drawn),?,.,.,-22,?,-26%
CCCOC(=O)CSC1=C(C#N)[C@H](c2ccccc2OC)[C@H](C#N)C(=O)N1,.,.,6%,.,.,.
CCN(CC)S(=O)(=O)c1ccc(NCCCn2ccnc2)c([N+](=O)[O-])c1,-16%,4%,?,-62*,-25%[46.1 µM],-22%
C(=N\Nc1nncc2ccccc12)/c1ccccc1,-11%,14%,12%,200,?,-3%
SMILES,VACV mCherry inh,HCV inh,Marburg entry inh,HCMV antiviral,Lassa entry inh,Vaccinia Venus
Cc1cc(C)n(CCc2nc(-c3ccc(-c4ccccc4)cc3)cs2)n1,0%,?,11%[46.1 µM],-65*,13%[46.1 µM],-13%
Cc1cc2c(cc1C)CSC(c1ccc3ccccc3c1O)SC2,.,-14%,3.7µM*,15,?,.
COCc1c(C(=O)N2CCN(c3ccccc3)CC2)cnn1-c1nccc(-c2ccco2)n1,-21%,.,.,.,.,-11%
O=C(NCCN1CCOCC1)c1cnn(-c2nccc(-c3ccccc3F)n2)c1C1CC1,-1%,.,.,.,.,?
c1ccc(CN2CCC(Nc3ncnc4sccc34)CC2)cc1,-30%,-4%,-5%[46.1 µM],-29,-3%,-20%
Cc1cc(NCCCn2ccnc2)n2nc(C)c(-c3ccccc3)c2n1,.,?,-4%,87,3%,.
CCOC(=O)C1CCCN(S(=O)(=O)c2ccc(Cl)nc2)C1 (stereo not drawn),14µM*,11%,9%,-39,-3%,?
COc1ccc(C2=NOC(Cn3nc(C(=O)NCc4cccs4)cc3-c3ccccc3)C2)cc1 (stereo not drawn),-11%,10µM*,.,-15,.,-9%
COC[C@H]1OC(=O)c2coc3c2[C@@]1(C)C1=C(C3=O)[C@H]2CCC(=O)[C@@]2(C)C[C@H]1OC(C)=O,.,.,0.045µM*,.,.,.
Cn1nc(CC(=O)Nc2ccc3c(c2)OCCO3)c2ccccc2c1=O,.,6.3µM*,?,-25,-29%,-30%
Cc1ccc(-c2csc3nc(SCC(=O)N(C)C)n(Cc4ccccc4)c(=O)c23)cc1,-6%,32µM*,?,37,?,?
Cc1ccc(-c2nc(S(=O)(=O)c3ccc(C)cc3)c(SCC(=O)c3ccccc3)o2)cc1,-12%,.,?,1,?,-17%
COc1cc2c(=O)n(Cc3ccccc3)c(=O)n(CC(=O)NCCc3ccccc3)c2cc1OC,-9%,?,15%,41,?,-8%
Cc1ccccc1C(=O)c1cccn1CC(=O)NCCC1=CCCCC1,13%,-6%,-15%[46.1 µM],?,-11%,9%
O=c1n(Cc2ccccc2Cl)c2ccccc2c2nc(-c3ccccc3)nn12,-26%,.,19%[46.1 µM],-15,0%[46.1 µM],-14%
O=C(COC(=O)c1n[nH]c2ccccc12)Nc1cccc(S(=O)(=O)N2CCOCC2)c1,-24%,-18%,-13%[46.1 µM],-22,8%,-17%
Cc1ccc(Cl)cc1NC(=O)Cn1cc2c(n1)CCCCC2,2%,.,-22%[46.1 µM],-15,-2%[46.1 µM],-3%
CCCNC(=O)CSc1cn(CC(=O)N2CCCCCC2)c2ccccc12,-4%,.,.,-12,?,-8%
COc1cccc(NC(=O)Cn2nc(C)c3c(C)n(-c4ccccc4)nc3c2=O)c1,-14%,.,.,?,24%[46.1 µM],-14%
CCOc1ccccc1C(=O)Nc1ccc(S(=O)(=O)Nc2ncccn2)cc1,-14%[7.34 µM],.,6%[46.1 µM],18,12%[46.1 µM],-4%[7.34 µM]
Cc1ccc2cc(C)c3nnc(SCC(=O)NCc4ccco4)n3c2c1,.,-14%,-11%,-5,-3%,.
